# Test results as given in PubChem BioAssay (EPA / NIEHS).
# Activity calls are given as the source filed them. The calls were made as follows: active = hit-call score of the fitted dose curve at least 0.9, where 1 is the maximum; inactive = score below 0.9.
# What was measured:
# Settings in all cases: mRNA level, 48 h; actives raise or lower the signal
# [1] = read-out: Cyclin D2 (CCND2), CCND2 (gene 894); assay: LTEA_HepaRG_CCND2: Life Technologies and Expression Analysis (LTEA) Assay for Cyclin D2 (CCND2) using HepaRG (AID 2283449);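 also: CCND2 transcript measured by TaqMan qRT-PCR and normalised to three housekeeping genes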
# Summary of the method: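 Chemicals in 0.5% DMSO, eight half-log concentrations from 100 uM top, were applied in duplicate for 48 h to human HepaRG cells in serum-free induction medium. CCND2 mRNA by TaqMan qRT-PCR, normalised to ACTB/GAPDH/POLR2A; bidirectional fit versus DMSO.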
# [2] = read-out: Cyclin Dependent Kinase Inhibitor 1A (CDKN1A), CDKN1A (gene 1026); assay: LTEA_HepaRG_CDKN1A: Life Technologies and Expression Analysis (LTEA) Assay for Cyclin Dependent Kinase Inhibitor 1A (CDKN1A) using HepaRG (AID 2283450)
# Summary of the method: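 Gain or loss of CDKN1A transcript is scored by bidirectional fitting against 0.5% DMSO vehicle. Human HepaRG cultures receive chemicals for 48 h across an 8-point series peaking at 100 uM; expression comes from qRT-PCR.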
# [3] = read-out: Cyclin D1 (CCND1), CCND1 (gene 595); assay: LTEA_HepaRG_CCND1: Life Technologies and Expression Analysis (LTEA) Assay for Cyclin D1 (CCND1) using HepaRG (AID 2283451);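 as to AC50: TaqMan qRT-PCR transcript level normalised to ACTB GAPDH and POLR2A housekeeping genes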
# Summary of the method: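 Expression change is measured by qRT-PCR in HepaRG cells after 48 h treatment across eight concentrations topping at 100 uM, with duplicate wells and DMSO (0.5%) serving as baseline for bidirectional fitting.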
# [4] = read-out: catalase (CAT), CAT (gene 847); assay: LTEA_HepaRG_CAT: Life Technologies and Expression Analysis (LTEA) Assay for catalase (CAT) using HepaRG (AID 2283452);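 as to AC50: TaqMan qRT-PCR signal normalized to ACTB GAPDH and POLR2A housekeeping genes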
# Summary of the method: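 HepaRG cells in serum-free induction medium, 0.5% DMSO vehicle, exposed 48 h in duplicate over 8 half-log concentrations from 100 uM. CAT mRNA measured by qRT-PCR, normalized to ACTB, GAPDH, POLR2A; bidirectional fit versus DMSO.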
# [5] = read-out: flavin-containing dimethylaniline monooxygenases 3 (FMO3), FMO3 (gene 2328); assay: LTEA_HepaRG_FMO3: Life Technologies and Expression Analysis (LTEA) Assay for flavin-containing dimethylaniline monooxygenases 3 (FMO3) using HepaRG (AID 2283453)
# Summary of the method: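 Differentiated HepaRG cells in serum-free induction medium, exposed 48 h in duplicate to 8 half-log concentrations up to 100 uM in 0.5% DMSO. FMO3 mRNA by qRT-PCR, normalized to ACTB, GAPDH, POLR2A; bidirectional fit vs DMSO.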
# [6] = read-out: Cytochrome P450 (CYP1A1), CYP1A1 (gene 1543); assay: LTEA_HepaRG_CYP1A1: Life Technologies and Expression Analysis (LTEA) Assay for Cytochrome P450 (CYP1A1) using HepaRG (AID 2283454)
# Summary of the method: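 Using HepaRG cultures with 0.5% DMSO as vehicle, eight-concentration exposures (max 100 uM) lasted 48 h. Transcript levels were measured by TaqMan qRT-PCR and normalized to ACTB, GAPDH and POLR2A.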
# [7] = read-out: CFLAR gene, CFLAR (gene 8837); assay: LTEA_HepaRG_CFLAR: Life Technologies and Expression Analysis (LTEA) Assay for CFLAR gene using HepaRG (AID 2283455)
# Summary of the method: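 Differentiated HepaRG cells in serum-free induction medium were exposed 48 h in duplicate to eight half-log concentrations up to 100 uM in 0.5% DMSO; mRNA measured by TaqMan qRT-PCR, normalized to ACTB, GAPDH, POLR2A; bidirectional fitting versus DMSO.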
# [8] = read-out: Forkhead box O1 (FOXO1), FOXO1 (gene 2308); assay: LTEA_HepaRG_FOXO1: Life Technologies and Expression Analysis (LTEA) Assay for Forkhead box O1 (FOXO1) using HepaRG (AID 2283456)
# Summary of the method: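 Differentiated HepaRG cells, in serum-free induction medium with 0.5% DMSO, exposed 48 h in duplicate to 8-point half-log series from 100 uM. FOXO1 mRNA measured by TaqMan qRT-PCR, normalized to ACTB, GAPDH, POLR2A; bidirectional fit versus DMSO.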
# [9] = read-out: growth arrest and DNA damage 45 (GADD45A), GADD45A (gene 1647); assay: LTEA_HepaRG_GADD45A: Life Technologies and Expression Analysis (LTEA) Assay for growth arrest and DNA damage 45 (GADD45A) using HepaRG (AID 2283458)
# Summary of the method: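 Differentiated HepaRG cells exposed 48 h in serum-free induction medium to 8 concentrations, top 100 uM in half-log steps, 0.5% DMSO. GADD45A mRNA quantified by qRT-PCR, normalized to ACTB, GAPDH and POLR2A; bidirectional fit versus DMSO.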
# [10] = read-out: Forkhead box O3 (FOXO3), FOXO3 (gene 2309); assay: LTEA_HepaRG_FOXO3: Life Technologies and Expression Analysis (LTEA) Assay for Forkhead box O3 (FOXO3) using HepaRG (AID 2283459)
# Summary of the method: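 Differentiated human HepaRG cells, 48 h post-plating, exposed in duplicate for 48 h in serum-free induction medium; 8-point half-log series from 100 uM in 0.5% DMSO. FOXO3 mRNA by TaqMan qRT-PCR, normalized to ACTB/GAPDH/POLR2A; bidirectional fit versus DMSO.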
# [11] = read-out: ABC Transporter (ABCB1), ABCB1 (gene 5243); assay: LTEA_HepaRG_ABCB1: Life Technologies and Expression Analysis (LTEA) Assay for ABC Transporter (ABCB1) using HepaRG (AID 2283460)
# Summary of the method: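 HepaRG cells exposed in duplicate for 48 h in serum-free induction medium to eight half-log concentrations up to 100 uM in 0.5% DMSO. ABCB1 mRNA quantified by qRT-PCR, normalised to ACTB, GAPDH and POLR2A; fitted bidirectionally versus DMSO.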
# [12] = read-out: growth arrest and DNA damage 45 (GADD45B), GADD45B (gene 4616); assay: LTEA_HepaRG_GADD45B: Life Technologies and Expression Analysis (LTEA) Assay for growth arrest and DNA damage 45 (GADD45B) using HepaRG (AID 2283461)
# Summary of the method: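 Human HepaRG monolayers receive chemicals for 48 h at eight half-log concentrations, highest 100 uM, in 0.5% DMSO. Expression is measured by TaqMan qRT-PCR and normalized to ACTB, GAPDH and POLR2A.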
# [13] = read-out: ABC Transporter (ABCC3), ABCC3 (gene 8714); assay: LTEA_HepaRG_ABCC3: Life Technologies and Expression Analysis (LTEA) Assay for ABC Transporter (ABCC3) using HepaRG (AID 2283462)
# Summary of the method: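 Transcriptional change of ABCC3 in HepaRG after 48 h treatment, determined by qRT-PCR normalized to endogenous controls. Concentrations spanned eight half-log steps to 100 uM in 0.5% DMSO.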
# [14] = read-out: ABC Transporter (ABCB11), ABCB11 (gene 8647); assay: LTEA_HepaRG_ABCB11: Life Technologies and Expression Analysis (LTEA) Assay for ABC Transporter (ABCB11) using HepaRG (AID 2283463)
# Summary of the method: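 Differentiated human HepaRG cells in serum-free induction medium, dosed in duplicate for 48 h. Eight-point half-log series from 100 uM in 0.5% DMSO; ABCB11 mRNA by qRT-PCR, normalized to ACTB, GAPDH, POLR2A, fitted bidirectionally versus DMSO.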
# [15] = read-out: ABC Transporter (ABCC2), ABCC2 (gene 1244); assay: LTEA_HepaRG_ABCC2: Life Technologies and Expression Analysis (LTEA) Assay for ABC Transporter (ABCC2) using HepaRG (AID 2283464)
# Summary of the method: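 After plating and 48 h culture, HepaRG medium is replaced with serum-free induction medium and chemicals are added (8 concentrations, max 100 uM, 0.5% DMSO) for 48 h. Total RNA then undergoes qRT-PCR for ABCC2 with housekeeping normalization.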
# [16] = read-out: Broad substrate specificity ATP-binding cassette transporter ABCG2 (Homo sapiens) (UniProt Q9UNQ0); assay: LTEA_HepaRG_ABCG2: Life Technologies and Expression Analysis (LTEA) Assay for ABC Transporter (ABCG2) using HepaRG (AID 2283465)
# Summary of the method: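 Differentiated HepaRG cells were exposed for 48 h in serum-free induction medium to 8 half-log concentrations, top 100 uM, in 0.5% DMSO. ABCG2 mRNA was measured by qRT-PCR, normalized to ACTB, GAPDH and POLR2A, with bidirectional fitting versus DMSO.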
# [17] = read-out: Peroxisomal acyl-coenzyme A oxidase 1 (ACOX1) gene, ACOX1 (gene 51); assay: LTEA_HepaRG_ACOX1: Life Technologies and Expression Analysis (LTEA) Assay for Peroxisomal acyl-coenzyme A oxidase 1 (ACOX1) gene using HepaRG (AID 2283467)
# Summary of the method: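 HepaRG cells, plated 48 h then switched to serum-free induction medium, were exposed in duplicate for 48 h to 8-point half-log concentrations up to 100 uM in 0.5% DMSO. ACOX1 mRNA was measured by qRT-PCR, normalized to ACTB/GAPDH/POLR2A, and fitted bidirectionally versus DMSO.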
# [18] = read-out: ATP-citrate lyase (ACLY), ACLY (gene 47); assay: LTEA_HepaRG_ACLY: Life Technologies and Expression Analysis (LTEA) Assay for ATP-citrate lyase (ACLY) using HepaRG (AID 2283466)
# Summary of the method: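 Differentiated HepaRG cells exposed 48 h in serum-free induction medium to eight half-log concentrations up to 100 uM in 0.5% DMSO, duplicates. Transcript measured by Fluidigm TaqMan qRT-PCR, normalized to ACTB, GAPDH, POLR2A; bidirectional fit versus DMSO.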
# [19] = read-out: Alkaline Phosphatase, Placental (ALPP) gene, ALPP (gene 250); assay: LTEA_HepaRG_ALPP: Life Technologies and Expression Analysis (LTEA) Assay for Alkaline Phosphatase, Placental (ALPP) gene using HepaRG (AID 2283468)
# Summary of the method: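 Using human liver HepaRG cells, chemicals are tested in duplicate over 48 h at half-log concentrations topping at 100 uM; phenobarbital 1 mM serves as induction control. ALPP mRNA change by qRT-PCR, bidirectional fit against vehicle.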
# Broad substrate specificity ATP-binding cassette transporter ABCG2 (Homo sapiens), sequence (Q9UNQ0 whole entry, looked up): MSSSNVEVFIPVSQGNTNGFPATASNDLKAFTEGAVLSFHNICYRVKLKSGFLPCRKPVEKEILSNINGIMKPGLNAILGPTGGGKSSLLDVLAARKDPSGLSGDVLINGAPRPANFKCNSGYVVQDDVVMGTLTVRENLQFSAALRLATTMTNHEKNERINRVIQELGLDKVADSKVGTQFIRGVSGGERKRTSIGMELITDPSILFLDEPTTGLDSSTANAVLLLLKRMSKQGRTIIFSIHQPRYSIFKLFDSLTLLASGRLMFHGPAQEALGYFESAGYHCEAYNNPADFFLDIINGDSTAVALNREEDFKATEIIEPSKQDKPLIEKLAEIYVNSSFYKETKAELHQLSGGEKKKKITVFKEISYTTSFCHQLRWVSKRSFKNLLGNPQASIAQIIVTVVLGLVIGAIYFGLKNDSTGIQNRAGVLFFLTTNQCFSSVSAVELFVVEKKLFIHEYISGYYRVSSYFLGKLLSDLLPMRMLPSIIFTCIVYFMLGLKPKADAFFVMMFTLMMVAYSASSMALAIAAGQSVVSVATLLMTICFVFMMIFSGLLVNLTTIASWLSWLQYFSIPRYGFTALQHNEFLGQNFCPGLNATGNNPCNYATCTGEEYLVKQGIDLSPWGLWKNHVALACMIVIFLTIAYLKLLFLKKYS
smiles,measurement,setting,value
CCN(CC)C(=O)C(C)Oc1cccc2ccccc12 (stereo unspecified),outcome,[1],inactive
same,outcome,[2],inactive
same,outcome,[3],inactive
same,AC50,[4],81.2 µM (active)
same,AC50,[5],82.9 µM (active)
same,AC50,[6],36.9 µM (active)
same,outcome,[7],inactive
same,outcome,[8],inactive
same,outcome,[9],inactive
same,outcome,[10],inactive
same,outcome,[11],inactive
same,outcome,[12],inactive
same,outcome,[13],inactive
same,AC50,[14],50 µM (active)
same,outcome,[15],inactive
same,AC50,[16],50 µM (active)
same,AC50,[17],69.8 µM (active)
Cc1c(COC(=O)[C@@H]2[C@H](/C=C(\Cl)C(F)(F)F)C2(C)C)cccc1-c1ccccc1,outcome,[2],inactive
same,outcome,[3],inactive
same,outcome,[4],inactive
same,outcome,[5],inactive
same,AC50,[6],33.6 µM (active)
same,outcome,[7],inactive
same,outcome,[8],inactive
same,outcome,[9],inactive
same,outcome,[10],inactive
same,AC50,[11],28.3 µM (active)
same,outcome,[12],inactive
same,outcome,[13],inactive
same,outcome,[14],inactive
same,outcome,[15],inactive
same,AC50,[16],50 µM (active)
same,outcome,[18],inactive
same,outcome,[17],inactive
same,outcome,[19],inactive
CSC(=O)c1c(C(F)F)nc(C(F)(F)F)c(C(=O)SC)c1CC(C)C,outcome,[2],inactive
same,outcome,[3],inactive
same,outcome,[4],inactive
same,AC50,[5],86.8 µM (active)
same,AC50,[6],17.1 µM (active)
same,outcome,[7],inactive
same,outcome,[8],inactive
same,outcome,[9],inactive
same,outcome,[10],inactive
same,outcome,[11],inactive
same,outcome,[12],inactive
same,outcome,[13],inactive
same,AC50,[14],49.8 µM (active)
same,AC50,[15],9.66 µM (active)
same,outcome,[16],inactive
same,outcome,[17],inactive
CC(C)N1C(=O)c2ccccc2NS1(=O)=O,outcome,[1],inactive
same,outcome,[2],inactive
same,outcome,[3],inactive
same,outcome,[4],inactive
same,outcome,[5],inactive
same,outcome,[6],inactive
same,outcome,[7],inactive
same,outcome,[8],inactive
same,outcome,[9],inactive
same,outcome,[10],inactive
same,outcome,[11],inactive
same,outcome,[12],inactive
same,outcome,[13],inactive
same,outcome,[14],inactive
same,outcome,[15],inactive
same,outcome,[16],inactive
same,outcome,[17],inactive
N#CN=C1SCCN1Cc1ccc(Cl)nc1,outcome,[2],inactive
same,outcome,[3],inactive
same,outcome,[4],inactive
same,outcome,[5],inactive
same,outcome,[6],inactive
same,outcome,[7],inactive
same,outcome,[8],inactive
same,outcome,[9],inactive
same,outcome,[10],inactive
same,outcome,[11],inactive
same,outcome,[12],inactive
same,outcome,[13],inactive
same,outcome,[14],inactive
same,outcome,[15],inactive
same,outcome,[16],inactive
same,outcome,[18],inactive
same,outcome,[17],inactive
CC(C)NC(=O)N1CC(=O)N(c2cc(Cl)cc(Cl)c2)C1=O,outcome,[1],inactive
same,outcome,[2],inactive
same,AC50,[3],23.8 µM (active)
same,AC50,[4],13.3 µM (active)
same,AC50,[5],17 µM (active)
same,AC50,[6],5.2 µM (active)
same,outcome,[8],inactive
same,outcome,[9],inactive
same,AC50,[10],7.56 µM (active)
same,AC50,[11],3.58 µM (active)
same,AC50,[12],26.3 µM (active)
same,outcome,[13],inactive
same,outcome,[14],inactive
same,outcome,[15],inactive
same,AC50,[16],15 µM (active)
same,AC50,[17],14.4 µM (active)
same,outcome,[19],inactive
CCOc1nc(C(Cl)(Cl)Cl)ns1,AC50,[1],1.11 µM (active)
same,outcome,[2],inactive
same,AC50,[3],1.18 µM (active)
same,outcome,[4],inactive
same,AC50,[5],0.644 µM (active)
same,AC50,[6],1.44 µM (active)
same,AC50,[7],0.912 µM (active)
same,AC50,[8],1 µM (active)
same,AC50,[9],1.49 µM (active)
same,AC50,[10],0.967 µM (active)
same,AC50,[11],1.05 µM (active)
same,AC50,[12],1.23 µM (active)
same,outcome,[13],inactive
same,AC50,[14],1.08 µM (active)
same,outcome,[15],inactive
same,AC50,[16],1.29 µM (active)
same,AC50,[18],23.8 µM (active)
same,AC50,[17],1.11 µM (active)
same,AC50,[19],2.14 µM (active)
